Assay results from the supplement of paper PMC10849652.
Of roughly 8,800 targets only a part is listed; those with a hit were picked by preference. About 0.5% of all pairs of compound and target were hits.

Compound: NC(=O)Nc1cc(-c2cccc(F)c2)sc1C(=O)N[C@H]1CCCNC1
Test: log2 fold change, soluble protein after heating vs DMSO (PISA); higher = thermal stabilisation; K562 lysate, 10 uM; active = over 0.2 and 3.5 SD of the protein, either way, in both replicates (recomputed)
Summary of the method: (§1)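 Log-two fold change in thermal stability relative to solvent controls is reported from duplicates. For each sample, crude K562 extract from dounce-homogenised pellets in PBS pH 7.4 with 1 mM MgCl2, at 1 mg/mL protein, was treated with 10 μM compound for 30 min. Aliquots heated for 3 min across 48°C-58°C were pooled, brought to 0.5% NP-40 at 4°C and cleared at 21,000xg for 90 min. The supernatant was quantified by TMTpro 16plex LC-MS/MS with channel sums equalised.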

UniProt Q99417, sequence (Q99417 whole entry, looked up): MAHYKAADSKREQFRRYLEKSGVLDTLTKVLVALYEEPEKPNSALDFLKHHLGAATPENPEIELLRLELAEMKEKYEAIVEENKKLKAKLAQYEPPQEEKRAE
UniProt O76041, sequence (O76041 whole entry, looked up): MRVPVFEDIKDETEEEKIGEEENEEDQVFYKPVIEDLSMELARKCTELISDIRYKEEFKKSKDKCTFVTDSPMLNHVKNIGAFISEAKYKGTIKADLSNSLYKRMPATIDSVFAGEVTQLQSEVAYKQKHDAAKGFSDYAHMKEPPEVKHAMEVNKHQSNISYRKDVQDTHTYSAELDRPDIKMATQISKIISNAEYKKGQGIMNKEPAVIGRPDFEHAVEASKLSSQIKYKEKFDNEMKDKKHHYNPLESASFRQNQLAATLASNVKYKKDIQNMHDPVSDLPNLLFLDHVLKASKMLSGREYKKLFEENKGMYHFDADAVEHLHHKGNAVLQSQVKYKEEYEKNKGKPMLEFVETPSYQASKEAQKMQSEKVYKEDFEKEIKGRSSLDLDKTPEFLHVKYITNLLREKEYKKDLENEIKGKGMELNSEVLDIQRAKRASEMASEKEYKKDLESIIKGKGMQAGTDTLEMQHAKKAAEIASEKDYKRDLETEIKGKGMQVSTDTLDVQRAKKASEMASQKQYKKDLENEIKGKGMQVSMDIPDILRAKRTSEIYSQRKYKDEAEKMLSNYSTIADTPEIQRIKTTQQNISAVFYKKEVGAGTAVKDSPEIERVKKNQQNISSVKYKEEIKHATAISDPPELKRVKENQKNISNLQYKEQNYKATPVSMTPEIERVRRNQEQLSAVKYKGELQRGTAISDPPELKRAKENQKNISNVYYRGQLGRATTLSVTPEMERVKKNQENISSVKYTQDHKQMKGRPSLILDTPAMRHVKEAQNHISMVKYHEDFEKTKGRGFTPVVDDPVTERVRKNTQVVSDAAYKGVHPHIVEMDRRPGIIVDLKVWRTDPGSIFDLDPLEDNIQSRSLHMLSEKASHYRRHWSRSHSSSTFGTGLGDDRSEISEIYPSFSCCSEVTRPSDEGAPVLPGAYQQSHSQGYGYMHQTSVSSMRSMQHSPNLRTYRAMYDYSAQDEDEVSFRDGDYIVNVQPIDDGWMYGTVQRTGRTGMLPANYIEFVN
UniProt O00483, sequence (O00483 whole entry, looked up): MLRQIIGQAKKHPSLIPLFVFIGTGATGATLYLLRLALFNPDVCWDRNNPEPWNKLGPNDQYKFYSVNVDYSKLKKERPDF
UniProt Q9Y6C9, sequence (Q9Y6C9 whole entry, looked up): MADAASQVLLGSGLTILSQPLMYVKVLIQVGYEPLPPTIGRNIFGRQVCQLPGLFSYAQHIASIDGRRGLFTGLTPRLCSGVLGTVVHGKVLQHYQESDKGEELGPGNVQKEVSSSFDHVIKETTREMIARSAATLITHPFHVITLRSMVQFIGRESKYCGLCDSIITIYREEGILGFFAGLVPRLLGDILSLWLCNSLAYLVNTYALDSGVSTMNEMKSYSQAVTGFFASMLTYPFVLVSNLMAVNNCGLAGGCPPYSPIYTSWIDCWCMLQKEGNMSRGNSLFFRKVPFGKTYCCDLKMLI
UniProt Q9UBD5, sequence (Q9UBD5 whole entry, looked up): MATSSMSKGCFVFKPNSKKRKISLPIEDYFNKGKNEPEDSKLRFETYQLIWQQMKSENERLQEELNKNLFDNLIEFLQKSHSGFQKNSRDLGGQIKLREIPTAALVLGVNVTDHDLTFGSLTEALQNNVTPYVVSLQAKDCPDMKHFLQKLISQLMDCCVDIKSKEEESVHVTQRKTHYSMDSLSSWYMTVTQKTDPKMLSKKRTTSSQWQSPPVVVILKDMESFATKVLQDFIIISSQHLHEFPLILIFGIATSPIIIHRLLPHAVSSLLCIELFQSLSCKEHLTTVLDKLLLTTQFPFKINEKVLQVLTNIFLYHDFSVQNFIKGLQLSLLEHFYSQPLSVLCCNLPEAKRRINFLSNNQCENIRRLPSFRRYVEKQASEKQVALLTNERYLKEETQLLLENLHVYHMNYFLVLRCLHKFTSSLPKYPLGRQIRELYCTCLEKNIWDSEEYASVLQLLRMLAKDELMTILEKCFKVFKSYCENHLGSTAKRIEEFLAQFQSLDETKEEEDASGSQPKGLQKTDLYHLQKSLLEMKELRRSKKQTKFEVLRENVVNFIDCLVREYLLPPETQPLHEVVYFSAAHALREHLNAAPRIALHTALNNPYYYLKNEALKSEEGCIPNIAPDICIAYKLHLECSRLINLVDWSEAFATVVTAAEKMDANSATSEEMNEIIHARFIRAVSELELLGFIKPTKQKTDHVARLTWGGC
UniProt Q8NCF5, sequence (Q8NCF5 whole entry, looked up): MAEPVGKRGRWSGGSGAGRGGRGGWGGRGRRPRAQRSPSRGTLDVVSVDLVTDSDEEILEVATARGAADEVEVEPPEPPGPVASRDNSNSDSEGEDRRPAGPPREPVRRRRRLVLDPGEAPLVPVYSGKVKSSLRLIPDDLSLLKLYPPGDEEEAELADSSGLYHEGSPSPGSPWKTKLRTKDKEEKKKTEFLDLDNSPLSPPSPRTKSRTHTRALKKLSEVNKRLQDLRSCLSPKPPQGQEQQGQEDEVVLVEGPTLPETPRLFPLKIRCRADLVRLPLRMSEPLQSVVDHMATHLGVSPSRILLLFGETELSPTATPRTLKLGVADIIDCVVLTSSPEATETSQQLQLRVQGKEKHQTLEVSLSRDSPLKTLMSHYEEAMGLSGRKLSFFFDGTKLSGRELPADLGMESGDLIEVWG
UniProt Q13416, sequence (Q13416 whole entry, looked up): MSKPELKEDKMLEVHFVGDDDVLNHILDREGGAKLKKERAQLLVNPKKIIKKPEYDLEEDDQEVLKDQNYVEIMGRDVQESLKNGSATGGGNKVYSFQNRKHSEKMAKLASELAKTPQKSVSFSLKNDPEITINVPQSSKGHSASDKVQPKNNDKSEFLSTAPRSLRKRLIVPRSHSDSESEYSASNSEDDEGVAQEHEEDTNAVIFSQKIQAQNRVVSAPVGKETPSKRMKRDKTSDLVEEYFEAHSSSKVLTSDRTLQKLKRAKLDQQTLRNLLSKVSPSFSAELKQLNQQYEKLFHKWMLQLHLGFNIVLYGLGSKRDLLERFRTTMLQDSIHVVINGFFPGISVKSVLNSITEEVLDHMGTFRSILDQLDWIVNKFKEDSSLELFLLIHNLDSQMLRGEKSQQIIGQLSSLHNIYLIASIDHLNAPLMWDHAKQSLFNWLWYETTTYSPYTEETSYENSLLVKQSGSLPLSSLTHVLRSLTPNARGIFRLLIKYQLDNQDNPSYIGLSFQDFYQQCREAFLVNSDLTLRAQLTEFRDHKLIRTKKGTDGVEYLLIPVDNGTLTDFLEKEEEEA
UniProt Q9NQR4, sequence (Q9NQR4 whole entry, looked up): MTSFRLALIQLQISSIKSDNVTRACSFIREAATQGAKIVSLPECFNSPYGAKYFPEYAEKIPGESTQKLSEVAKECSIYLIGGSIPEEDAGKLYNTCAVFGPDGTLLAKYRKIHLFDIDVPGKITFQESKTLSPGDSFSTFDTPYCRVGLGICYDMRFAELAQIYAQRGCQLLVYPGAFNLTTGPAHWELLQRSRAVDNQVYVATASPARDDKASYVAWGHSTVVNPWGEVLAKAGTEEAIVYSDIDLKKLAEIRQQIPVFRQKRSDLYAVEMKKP
UniProt Q9BV86, sequence (Q9BV86 whole entry, looked up): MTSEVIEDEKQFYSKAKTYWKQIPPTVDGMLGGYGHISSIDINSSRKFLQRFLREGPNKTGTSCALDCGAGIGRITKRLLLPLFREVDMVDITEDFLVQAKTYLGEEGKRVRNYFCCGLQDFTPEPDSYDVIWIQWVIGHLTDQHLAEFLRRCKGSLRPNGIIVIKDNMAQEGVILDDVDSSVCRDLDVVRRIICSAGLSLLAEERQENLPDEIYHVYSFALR
UniProt Q9H3P2, sequence (Q9H3P2 whole entry, looked up): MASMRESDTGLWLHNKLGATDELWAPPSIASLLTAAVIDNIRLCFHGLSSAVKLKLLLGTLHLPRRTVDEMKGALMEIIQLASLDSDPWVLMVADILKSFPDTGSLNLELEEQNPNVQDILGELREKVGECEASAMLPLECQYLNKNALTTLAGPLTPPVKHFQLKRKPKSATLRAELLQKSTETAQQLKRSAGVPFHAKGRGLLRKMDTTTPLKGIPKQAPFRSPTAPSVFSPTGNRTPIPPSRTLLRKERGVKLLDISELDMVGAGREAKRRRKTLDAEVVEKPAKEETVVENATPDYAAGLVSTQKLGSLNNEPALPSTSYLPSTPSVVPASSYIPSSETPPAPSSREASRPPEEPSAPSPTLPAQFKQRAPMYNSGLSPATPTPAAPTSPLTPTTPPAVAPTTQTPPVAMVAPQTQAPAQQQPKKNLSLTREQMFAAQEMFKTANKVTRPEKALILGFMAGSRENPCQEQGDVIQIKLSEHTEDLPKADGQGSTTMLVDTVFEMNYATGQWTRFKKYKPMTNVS
UniProt Q9NPF4, sequence (Q9NPF4 whole entry, looked up): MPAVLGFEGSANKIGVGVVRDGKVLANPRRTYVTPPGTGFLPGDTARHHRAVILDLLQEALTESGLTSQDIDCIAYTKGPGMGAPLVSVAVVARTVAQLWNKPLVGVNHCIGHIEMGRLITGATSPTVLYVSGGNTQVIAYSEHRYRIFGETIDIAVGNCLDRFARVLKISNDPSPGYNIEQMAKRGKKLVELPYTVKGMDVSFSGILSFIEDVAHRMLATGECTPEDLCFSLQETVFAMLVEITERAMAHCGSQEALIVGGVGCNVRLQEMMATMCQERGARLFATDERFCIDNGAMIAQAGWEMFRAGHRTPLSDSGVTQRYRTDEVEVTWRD
UniProt Q15843, sequence (Q15843 whole entry, looked up): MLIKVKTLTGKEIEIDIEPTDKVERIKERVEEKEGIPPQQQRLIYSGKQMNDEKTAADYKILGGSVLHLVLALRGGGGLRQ
UniProt Q96NT1, sequence (Q96NT1 whole entry, looked up): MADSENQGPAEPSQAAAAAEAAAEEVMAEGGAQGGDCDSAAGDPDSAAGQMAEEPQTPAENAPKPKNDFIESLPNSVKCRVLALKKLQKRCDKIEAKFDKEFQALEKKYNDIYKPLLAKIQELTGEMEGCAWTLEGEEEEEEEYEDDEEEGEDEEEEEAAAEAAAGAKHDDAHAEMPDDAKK

log2 fold change, inactive:
NTPCR (UniProt Q9BSD7) 0.028
MTHFD1L (UniProt B7ZM99) 0.074
NOA1 (UniProt Q8NC60) 0.059
NT5DC2 isoform 2 (UniProt Q9H857) -0.002
OTUD7B (UniProt Q6GQQ9) 0.142
NADK2 (UniProt Q4G0N4) -0.032
NTMT1 (UniProt Q9BV86) 0.07
OSGEP (UniProt Q9NPF4) -0.012
NDUFA4 (UniProt O00483) -0.065
NUB1 (UniProt Q9Y5A7) 0.018
NFATC2 (UniProt Q13469) 0.024
ORC2 (UniProt Q13416) 0.095
NELFCD (UniProt Q8IXH7) 0.046
NMRAL1 (UniProt Q9HBL8) -0.021
PAIP2 (UniProt Q9BPZ3) -0.087
NCAPD2 (UniProt Q15021) 0.044
NEDD8 (UniProt Q15843) -0.038
NFIC (UniProt P08651) 0.029
NELFA (UniProt Q9H3P2) 0.03
NLRP2 (UniProt Q9NX02) 0.013
OSBPL6 isoform 5 (UniProt Q9BZF3) 0.122
MTCH2 (UniProt Q9Y6C9) 0
NAA38 isoform 2 (UniProt Q9BRA0) 0.027
NAP1L5 (UniProt Q96NT1) -0.05
MT-ND1 (UniProt P03886) 0.033
NFATC2IP (UniProt Q8NCF5) 0
MYCBP (UniProt Q99417) -0.038
NIT2 (UniProt Q9NQR4) 0.021
NEBL (UniProt O76041) -0.065
NFKBIB (UniProt Q15653) 0.025
NEK7 (UniProt Q8TDX7) 0.033
NCOR1 (UniProt O75376) 0.021
ORC3 isoform 2 (UniProt Q9UBD5) 0.099
NCK1 (UniProt P16333) 0.029
NFATC1 (UniProt O95644) 0.042

Compound: NC(=O)c1cnc(N[C@@H]2CCCC[C@@H]2N)nc1Nc1cccc(-n2nccn2)c1
Test: as above
Summary of the method: as §1

log2 fold change, inactive:
NTPCR (UniProt Q9BSD7) 0.017
MTHFD1L (UniProt B7ZM99) 0.019
NOA1 (UniProt Q8NC60) 0.04
NT5DC2 isoform 2 (UniProt Q9H857) 0.06
OTUD7B (UniProt Q6GQQ9) 0.026
NADK2 (UniProt Q4G0N4) 0.029
NTMT1 (UniProt Q9BV86) -0.049
OSGEP (UniProt Q9NPF4) -0.027
NDUFA4 (UniProt O00483) 0.08
NUB1 (UniProt Q9Y5A7) 0.004
NFATC2 (UniProt Q13469) -0.025
ORC2 (UniProt Q13416) -0.004
NELFCD (UniProt Q8IXH7) 0.013
NMRAL1 (UniProt Q9HBL8) 0.012
PAIP2 (UniProt Q9BPZ3) -0.02
NCAPD2 (UniProt Q15021) 0.003
NEDD8 (UniProt Q15843) -0.057
NFIC (UniProt P08651) 0.098
NELFA (UniProt Q9H3P2) 0.048
NLRP2 (UniProt Q9NX02) 0.003
OSBPL6 isoform 5 (UniProt Q9BZF3) 0.007
MTCH2 (UniProt Q9Y6C9) -0.027
NAA38 isoform 2 (UniProt Q9BRA0) 0.016
NAP1L5 (UniProt Q96NT1) -0.049
MT-ND1 (UniProt P03886) -0.024
NFATC2IP (UniProt Q8NCF5) -0.015
MYCBP (UniProt Q99417) -0.02
NIT2 (UniProt Q9NQR4) -0.016
NEBL (UniProt O76041) -0.018
NFKBIB (UniProt Q15653) 0.004
NEK7 (UniProt Q8TDX7) 0.018
NCOR1 (UniProt O75376) 0.029
ORC3 isoform 2 (UniProt Q9UBD5) 0.027
NCK1 (UniProt P16333) 0.001
NFATC1 (UniProt O95644) -0.002
